Test results as given in the supplement of paper PMC10037445.
Values joined by “and” are separate entries in the source; they are usually repeats but may differ in a detail not shown here. Equal values may be shown once. The full ranking holds about 2,900 compounds; the median of “NF-kB SEAP reporter activity, fold change vs agonist alone” is about 0.99, and the highest 2% start at about 2.6. The list comes from a sample in which the highest values are over-represented; it also holds similar structures and randomly drawn compounds.

Tests used:
RAW-Dual [1] = assay: NF-kB SEAP reporter activity, fold change vs agonist alone; cytotoxicity flag (confluency mask): not cytotoxic; higher = enhanced NF-kB activity
In short: (§1)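 After 50 nL of library stock was delivered by pin tool to RAW-Dual macrophages (50,000 cells/well, DMEM, 384-well plates), a PRR agonist was added 1 h later and the plates were kept at 37 °C, 5% CO2. Twenty hours later, IRF was read from supernatant by QuantiLuc luminescence and NF-κB by QuantiBlue absorbance at 620 nm. Reporter activity is stated as fold change over agonist-alone wells. Wells with IncuCyte confluency under 70% of agonist controls in both mask sets were counted as cytotoxic.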

RAW-Dual [2] = assay: NF-kB SEAP reporter activity, fold change vs agonist alone; higher = enhanced NF-kB activity; conditions: library stock concentration (final ~1000-fold dilution): 10 mM
In short: as §1

RAW-Dual [3] = assay: NF-kB SEAP reporter activity, fold change vs agonist alone; cytotoxicity flag (confluency mask): cytotoxic (confluency <70% of control); higher = enhanced NF-kB activity
In short: as §1

[4] = agonist: ODN 1826 (TLR9) 0.5 ug/mL
[5] = agonist: Pam2CSK4 (TLR2/6) 0.1 ug/mL
[6] = agonist: Pam3CSK4 (TLR2/1) 0.1 ug/mL
[7] = cytotoxicity flag (confluency mask): not cytotoxic, agonist: Imiquimod (TLR7) […]
[8] = cytotoxicity flag (confluency mask): not cytotoxic, agonist: MPLA (TLR4) […]

O=C(c1c(F)ccc(NS(=O)(=O)N2CCC(F)C2)c1F)c1c[nH]c2ncc(-c3cnc(C4CC4)nc3)cc12 (stereo not given) (library stock concentration (final ~1000-fold dilution): 10 mM)
NF-kB SEAP reporter activity (RAW-Dual [1]; agonist: LPS (TLR4) 0.1 ug/mL): 3.62 | NF-kB SEAP reporter activity (RAW-Dual [1]; [4]): 1.42 | NF-kB SEAP reporter activity (RAW-Dual [1]; [5]): 0.526 | NF-kB SEAP reporter activity (RAW-Dual [1]; [6]): 0.5

CCN(C)S(=O)(=O)Nc1ccc(F)c(C(=O)c2c[nH]c3ncc(-c4cnc(C5CC5)nc4)cc23)c1F (library stock concentration (final ~1000-fold dilution): 10 mM)
NF-kB SEAP reporter activity (RAW-Dual [1]; agonist: LPS (TLR4) 0.1 ug/mL): 3.3 | NF-kB SEAP reporter activity (RAW-Dual [1]; [4]): 1.55 | NF-kB SEAP reporter activity (RAW-Dual [1]; [5]): 0.469 | NF-kB SEAP reporter activity (RAW-Dual [1]; [6]): 0.764

CCN(C)S(=O)(=O)Nc1ccc(F)c(C(=O)c2c[nH]c3ncc(-c4cnc(C5CC5)nc4)cc23)c1F
NF-kB SEAP reporter activity (RAW-Dual [2]; [7]): 1.24 | NF-kB SEAP reporter activity (RAW-Dual [2]; [8]): 1.62

O=C(O)c1ccc(-c2c[nH]c3ncc(-c4ccccc4)cc23)cc1C1CCCC1
NF-kB SEAP reporter activity (RAW-Dual [2]; [7]): 0.374 | NF-kB SEAP reporter activity (RAW-Dual [2]; [8]): 1.16

CCCS(=O)(=O)Nc1ccc(F)c(C(=O)c2c[nH]c3ncc(Cl)cc23)c1F (library stock concentration (final ~1000-fold dilution): 10 mM)
NF-kB SEAP reporter activity (RAW-Dual [1]; agonist: LPS (TLR4) 0.1 ug/mL): 1.48 | NF-kB SEAP reporter activity (RAW-Dual [1]; [4]): 0.781 | NF-kB SEAP reporter activity (RAW-Dual [1]; [5]): 0.389 | NF-kB SEAP reporter activity (RAW-Dual [1]; [6]): 0.505

COc1ccc(F)c(F)c1C(=O)c1cnc(NC2CCN(S(C)(=O)=O)CC2)nc1N (library stock concentration (final ~1000-fold dilution): 10 mM)
NF-kB SEAP reporter activity (RAW-Dual [1]; agonist: LPS (TLR4) 0.1 ug/mL): 0.194 | NF-kB SEAP reporter activity (RAW-Dual [1]; [4]): 0.985 | NF-kB SEAP reporter activity (RAW-Dual [1]; [5]): 0.0957 | NF-kB SEAP reporter activity (RAW-Dual [1]; [6]): 1.16

CCCS(=O)(=O)Nc1ccc(F)c(C(=O)c2c[nH]c3ncc(-c4ccc(Cl)cc4)cc23)c1F
NF-kB SEAP reporter activity (RAW-Dual [2]; [7]): 1.1 | NF-kB SEAP reporter activity (RAW-Dual [2]; [8]): 1.3

CCCS(=O)(=O)Nc1ccc(F)c(C(=O)c2c[nH]c3ncc(-c4ccc(Cl)cc4)cc23)c1F (library stock concentration (final ~1000-fold dilution): 10 mM)
NF-kB SEAP reporter activity (RAW-Dual [1]; agonist: LPS (TLR4) 0.1 ug/mL): 0.99 | NF-kB SEAP reporter activity (RAW-Dual [1]; [4]): 0.941 | NF-kB SEAP reporter activity (RAW-Dual [1]; [5]): 0.4 | NF-kB SEAP reporter activity (RAW-Dual [1]; [6]): 0.411

COc1ccc(F)c(F)c1C(=O)c1cnc(NC2CCN(S(C)(=O)=O)CC2)nc1N
NF-kB SEAP reporter activity (RAW-Dual [2]; [7]): 0.977 | NF-kB SEAP reporter activity (RAW-Dual [2]; [8]): 0.905

O=C(O)c1ccc(-c2c[nH]c3ncc(-c4ccccc4)cc23)cc1C1CCCC1 (library stock concentration (final ~1000-fold dilution): 10 mM)
NF-kB SEAP reporter activity (RAW-Dual [1]; agonist: LPS (TLR4) 0.1 ug/mL): 1.15 | NF-kB SEAP reporter activity (RAW-Dual [1]; [4]): 0.388 | NF-kB SEAP reporter activity (RAW-Dual [1]; [5]): 0.646 | NF-kB SEAP reporter activity (RAW-Dual [1]; [6]): 0.497

CCCS(=O)(=O)Nc1ccc(F)c(C(=O)c2c[nH]c3ncc(Cl)cc23)c1F
NF-kB SEAP reporter activity (RAW-Dual [2]; [7]): 0.891 | NF-kB SEAP reporter activity (RAW-Dual [2]; [8]): 1.34

CCNC(=O)Nc1ccc(-c2nc3c(c(N4CCOCC4C)n2)CCN(C2COC2)C3)cc1 (stereo not given) (library stock concentration (final ~1000-fold dilution): 10 mM)
NF-kB SEAP reporter activity (RAW-Dual [1]; agonist: LPS (TLR4) 0.1 ug/mL): 0.974 | NF-kB SEAP reporter activity (RAW-Dual [1]; [4]): 0.705 | NF-kB SEAP reporter activity (RAW-Dual [1]; [5]): 0.395 | NF-kB SEAP reporter activity (RAW-Dual [1]; [6]): 0.411

O=C(c1c(F)ccc(NS(=O)(=O)N2CCC(F)C2)c1F)c1c[nH]c2ncc(-c3cnc(C4CC4)nc3)cc12 (stereo not given)
NF-kB SEAP reporter activity (RAW-Dual [2]; [7]): 1.12 | NF-kB SEAP reporter activity (RAW-Dual [2]; [8]): 1.52

CCNC(=O)Nc1ccc(-c2nc3c(c(N4CCOCC4C)n2)CCN(C2COC2)C3)cc1 (stereo not given)
NF-kB SEAP reporter activity (RAW-Dual [2]; [7]): 0.771 | NF-kB SEAP reporter activity (RAW-Dual [2]; [8]): 1.23

Cc1nc(NC(=O)N2CCCC2C(N)=O)sc1-c1csc(C(C)(C)C)n1 (stereo not given) (library stock concentration (final ~1000-fold dilution): 10 mM)
NF-kB SEAP reporter activity (RAW-Dual [1]; agonist: LPS (TLR4) 0.1 ug/mL): 0.881 | NF-kB SEAP reporter activity (RAW-Dual [1]; [4]): 1.41 | NF-kB SEAP reporter activity (RAW-Dual [1]; [5]): 1.32 | NF-kB SEAP reporter activity (RAW-Dual [1]; [6]): 1

Cc1nc(NC(=O)N2CCCC2C(N)=O)sc1-c1csc(C(C)(C)C)n1 (stereo not given)
NF-kB SEAP reporter activity (RAW-Dual [2]; [7]): 1.01 | NF-kB SEAP reporter activity (RAW-Dual [2]; [8]): 0.941

CC(C)N(CCCNC(=O)Nc1ccc(C(C)(C)C)cc1)CC1OC(n2ccc3c(N)ncnc32)C(O)C1O (stereo not given) (library stock concentration (final ~1000-fold dilution): 10 mM)
NF-kB SEAP reporter activity (RAW-Dual [1]; agonist: LPS (TLR4) 0.1 ug/mL): 0.953 | NF-kB SEAP reporter activity (RAW-Dual [1]; [4]): 1.05 | NF-kB SEAP reporter activity (RAW-Dual [1]; [5]): 0.991 | NF-kB SEAP reporter activity (RAW-Dual [1]; [6]): 1.14

CC(C)N(CCCNC(=O)Nc1ccc(C(C)(C)C)cc1)CC1OC(n2ccc3c(N)ncnc32)C(O)C1O (stereo not given)
NF-kB SEAP reporter activity (RAW-Dual [2]; [7]): 1.02 | NF-kB SEAP reporter activity (RAW-Dual [2]; [8]): 0.984

C=C(C)C1CCC2(C(=O)O)CCC3(C)C(CCC4C5(C)CCC(O)C(C)(C)C5CCC43C)C12 (stereo not given)
NF-kB SEAP reporter activity (RAW-Dual [2]; [7]): 1.04 | NF-kB SEAP reporter activity (RAW-Dual [2]; [8]): 1.1

C=C(C)C1CCC2(C(=O)O)CCC3(C)C(CCC4C5(C)CCC(O)C(C)(C)C5CCC43C)C12 (stereo not given) (library stock concentration (final ~1000-fold dilution): 10 mM)
NF-kB SEAP reporter activity (RAW-Dual [1]; agonist: LPS (TLR4) 0.1 ug/mL): 1.45 | NF-kB SEAP reporter activity (RAW-Dual [1]; [4]): 0.913 | NF-kB SEAP reporter activity (RAW-Dual [1]; [5]): 0.832 | NF-kB SEAP reporter activity (RAW-Dual [1]; [6]): 1.14

O=C(NCCCNc1nc(Nc2cccc(NC(=O)N3CCCC3)c2)ncc1I)c1cccs1 (library stock concentration (final ~1000-fold dilution): 10 mM)
NF-kB SEAP reporter activity (RAW-Dual [3]; agonist: LPS (TLR4) 0.1 ug/mL): 0.329 and 0.35 | NF-kB SEAP reporter activity (RAW-Dual [3]; [4]): 0.729 and 1.48 | NF-kB SEAP reporter activity (RAW-Dual [3]; [5]): 0.0917 and 0.128 | NF-kB SEAP reporter activity (RAW-Dual [3]; [6]): 0.252 and 0.376

O=C(NCCCNc1nc(Nc2cccc(CN3CCOCC3)c2)ncc1C1CC1)C1CCC1 (library stock concentration (final ~1000-fold dilution): 10 mM)
NF-kB SEAP reporter activity (RAW-Dual [1]; agonist: LPS (TLR4) 0.1 ug/mL): 2.49 and 3.77 | NF-kB SEAP reporter activity (RAW-Dual [1]; [4]): 0.595 and 0.333 | NF-kB SEAP reporter activity (RAW-Dual [1]; [5]): 2.26 and 2.33 | NF-kB SEAP reporter activity (RAW-Dual [1]; [6]): 4.25 and 3.71

CN1CCc2cc(Nc3ncc(C4CC4)c(NCCCNC(=O)C4CCC4)n3)ccc2C1 (library stock concentration (final ~1000-fold dilution): 10 mM)
NF-kB SEAP reporter activity (RAW-Dual [3]; agonist: LPS (TLR4) 0.1 ug/mL): 0.23 | NF-kB SEAP reporter activity (RAW-Dual [3]; [4]): 0.207 | NF-kB SEAP reporter activity (RAW-Dual [3]; [5]): 0.0969 | NF-kB SEAP reporter activity (RAW-Dual [3]; [6]): 0.211

CN1CCc2cc(Nc3ncc(C4CC4)c(NCCCNC(=O)C4CCC4)n3)ccc2C1
NF-kB SEAP reporter activity (RAW-Dual [2]; cytotoxicity flag (confluency mask): cytotoxic (confluency <70% of control), agonist: Imiquimod (TLR7) […]): 0.243 | NF-kB SEAP reporter activity (RAW-Dual [2]; cytotoxicity flag (confluency mask): cytotoxic (confluency <70% of control), agonist: MPLA (TLR4) […]): 0.288

O=c1[nH]cnc2ccccc12 (library stock concentration (final ~1000-fold dilution): 10 mM)
NF-kB SEAP reporter activity (RAW-Dual [1]; agonist: LPS (TLR4) 0.1 ug/mL): 1.14 | NF-kB SEAP reporter activity (RAW-Dual [1]; [4]): 0.991 | NF-kB SEAP reporter activity (RAW-Dual [1]; [5]): 1.05 | NF-kB SEAP reporter activity (RAW-Dual [1]; [6]): 1.08

O=c1[nH]cnc2ccccc12
NF-kB SEAP reporter activity (RAW-Dual [2]; [7]): 0.847 | NF-kB SEAP reporter activity (RAW-Dual [2]; [8]): 0.983
